Source: PubChem BioAssay (Tox21)
Results filed as inconclusive are left out. The source made the active and inactive calls. Unless noted, calls follow the shape of the dose curve; as a rule, active = well fitted curve in the direction sought with a large enough effect in the repeat runs; inconclusive = weak or mixed curves; inactive = no such curve, though single readings can be large; an effect the other way counts as inactive or inconclusive.

Columns and labels:
[1] = qHTS assay for small molecules that induce genotoxicity in human embryonic kidney cells expressing luciferase-tagged ATAD5 (AID 651632); also: nearly all actives have a fitted effect of over 15% in size
Method in brief: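 Luminescence read-out: after 16 hr compound exposure at 37C, ATAD5-luciferase HEK293T cells received Amplite, 30 min RT, then CCD imaging. A rise in signal marks genotoxic stress.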

[2] = qHTS assay for small molecule agonists of the p53 signaling pathway - cell viability (AID 651633; calls by dose curve; also: potency is read from the fitted curve at half-maximal effect; nearly all actives have a fitted effect of over 30% in size)
Method in brief: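 p53RE-bla cells, seeded at 4,000 per well and rested 5 h at 37 C/5% CO2, received compounds in DMSO for 16 h at 37 C. CellTiter-Glo was then added, and luminescence was read after 30 min at room temperature to gauge cytotoxicity.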

[3] = qHTS assay for small molecules that induce genotoxicity in human embryonic kidney cells expressing luciferase-tagged ATAD5 - cell viability (AID 651634; calls by dose curve; also: potency is read from the fitted curve at half-maximal effect; nearly all actives have a fitted effect of over 25% in size)
Method in brief: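 HEK293T ATAD5-luc cells, 2,000/well; compound 15.5 hr, 37C/5% CO2; CellTiter-Fluor 30 min, 37C; fluorescence read.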

[4] = qHTS assay for small molecule disruptors of the mitochondrial membrane potential - cell viability (AID 720634; calls by dose curve;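 also: human HepG2 liver cancer cells; series mostly up to about 83 µM; nearly all actives have a fitted effect of over 20% in size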)
Method in brief: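 Luminescence from CellTiter-Glo (ATP content) gave viability in HepG2 cells, read in the same wells as the MMP dye assay after 1 hr compound exposure at 37 C.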

[5] = qHTS assay to test for compound auto fluorescence at 590 nm (red) in HepG2 cells (AID 720674)
Method in brief: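 Intrinsic compound fluorescence in the red window (Ex/Em 540/590 nm) is measured in attached HepG2 cells exposed for 1 hr, DMSO vehicle as baseline, benchmarked to Rose Bengal sodium.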

[6] = qHTS assay to test for compound auto fluorescence at 535 nm (green) in HepG2 cells (AID 720675)
[7] = qHTS assay to test for compound auto fluorescence at 460 nm (blue) in HEK293 cells (AID 720678)
Method in brief: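 Auto fluorescence in the blue band was quantified as triamterene equivalency. HEK293 cells were seeded at 2,000/well, dosed after a 4-5 hr attachment, and kept overnight at 37C before the 405/460 nm reading.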

[8] = qHTS assay to test for compound auto fluorescence at 590 nm (red) in HEK293 cells (AID 720679)
Method in brief: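 Autofluorescence equivalency to Rose Bengal sodium, 540/590nm, in HEK293 cells exposed overnight to 23 nL compound per well.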

[9] = qHTS assay to test for compound auto fluorescence at 535 nm (green) in HEK293 cells (AID 720680)
[10] = qHTS assay to test for compound auto fluorescence at 460 nm (blue) in HEK293 cell free culture (AID 720681)
Method in brief: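 Test compounds were pinned into cell-free culture medium (DMEM with 10% FBS) and fluorescence was read directly at Ex/Em 405/460 nm. Signals were expressed as fluorescence equivalents of triamterene, with DMSO vehicle as control.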

[11] = qHTS assay to test for compound auto fluorescence at 535 nm (green) in HEK293 cell free culture (AID 720682)
Method in brief: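 Green-label autofluorescence (485 nm excitation, 535 nm emission) measured on compound added to cell-free culture medium (DMEM, 10% FBS). Output is expressed relative to fluorescein.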

[12] = qHTS assay to test for compound auto fluorescence at 590 nm (red) in HepG2 cell free culture (AID 720684)
Method in brief: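 Readout: intrinsic compound fluorescence at 590 nm emission after 540 nm excitation, scaled to Rose Bengal sodium. Matrix was cell-free MEM with 10% FBS; DMSO vehicle wells served as control.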

[13] = qHTS assay to test for compound auto fluorescence at 460 nm (blue) in HepG2 cell free culture (AID 720685)
Method in brief: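 Cell-free plates of MEM plus 10% FBS received 23 nL compound or DMSO vehicle; blue-channel (405/460 nm) intensity scored against triamterene as reference fluorophore.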

[14] = qHTS assay to test for compound auto fluorescence at 535 nm (green) in HepG2 cell free culture (AID 720686)
[15] = qHTS assay to test for compound auto fluorescence at 460 nm (blue) in HepG2 cells (AID 720687)
Method in brief: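 Cells (2,000/well in MEM with 10% FBS) attached overnight at 37 C, then were exposed to compound or DMSO for 1 hr at 37 C, 5% CO2. Fluorescence read at Ex/Em 405/460 nm, expressed as triamterene-equivalent signal.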

[16] = target: Glucocorticoid receptor (Homo sapiens) (UniProt P04150); assay: qHTS assay to identify small molecule antagonists of the glucocorticoid receptor (GR) signaling pathway (AID 720692; active = well fitted inhibition curve with a large enough effect in the signal ratio in the repeat runs, not every such curve was filed as active; the % refers to the signal ratio; also: potency is read from the fitted curve at half-maximal effect)
Method in brief: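 Read-out: beta-lactamase FRET substrate fluorescence, 2 h at room temperature, in HeLa cells stably carrying a GRE-driven bla reporter. Compounds were co-incubated with 5 nM dexamethasone agonist (final) for 18 h at 37 C.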

[17] = qHTS assay to identify small molecule antagonists of the glucocorticoid receptor (GR) signaling pathway - cell viability counter screen (AID 720693); also: potency is read from the fitted curve at half-maximal effect; nearly all actives have a fitted effect of over 55% in size
[18] = qHTS assay for identifying genotoxic compounds that show differential cytotoxicity against isogenic chicken DT40 cell lines with known DNA damage response pathways - wild type cell line (AID 743012); also: potency is read from the fitted curve at half-maximal effect; nearly all actives have a fitted effect of over 60% in size
Method in brief: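 CellTiter-Glo luminescence readout of viability in wild type DT40 cells after 40 h compound exposure at 37 C/5% CO2; 300 cells/well; reagent incubated 30 min at room temperature before reading.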

[19] = qHTS assay for identifying genotoxic compounds that show differential cytotoxicity against isogenic chicken DT40 cell lines with known DNA damage response pathways - Rev3 mutant cell line (AID 743014); also: potency is read from the fitted curve at half-maximal effect; nearly all actives have a fitted effect of over 55% in size
[20] = qHTS assay for identifying genotoxic compounds that show differential cytotoxicity against isogenic chicken DT40 cell lines with known DNA damage response pathways - Rad54/Ku70 mutant cell line (AID 743015); also: potency is read from the fitted curve at half-maximal effect; nearly all actives have a fitted effect of over 60% in size
[21] = qHTS assay to identify small molecule antagonists of the androgen receptor (AR) signaling pathway - cell viability counter screen (AID 743033; also: potency is read from the fitted curve at half-maximal effect; nearly all actives have a fitted effect of over 45% in size)
[22] = target: Androgen receptor (Homo sapiens) (UniProt P10275); assay: qHTS assay to identify small molecule antagonists of the androgen receptor (AR) signaling pathway (AID 743035; active = well fitted inhibition curve with a large enough effect in the signal ratio in the repeat runs, not every such curve was filed as active; the % refers to the signal ratio; also: potency is read from the fitted curve at half-maximal effect)
Method in brief: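 AR-bla HEK293 reporter cells; 4 h settle at 37C/5% CO2; compound + R1881 agonist, 16 h at 37C; LiveBLAzer B/G FRET substrate 2 h RT; fluorescence intensity read. qHTS format.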

[23] = target: Androgen receptor (Homo sapiens) (UniProt P10275); assay: qHTS assay to identify small molecule agonists of the androgen receptor (AR) signaling pathway (AID 743036; active = well fitted activation curve with a large enough effect in the signal ratio in the repeat runs, with a control signal flat, not every such curve was filed as active; the % refers to the signal ratio)
Method in brief: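 AR-UAS-bla HEK293 cells, plated 4 h before dosing, were treated with compound for 16 h at 37C. beta-Lactamase reporter read after 2 h with LiveBLAzer B/G FRET substrate at room temperature.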

[24] = target: Androgen receptor (Homo sapiens) (UniProt P10275); assay: qHTS assay to identify small molecule agonists of the androgen receptor (AR) signaling pathway using the MDA cell line (AID 743040; also: nearly all actives have a fitted effect of over 20% in size)
Method in brief: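 Agonist activity is measured as luciferase luminescence in human MDA-kb2 cells whose MMTV reporter responds to both AR and GR. Compounds in DMSO incubate 16 h at 37C, 0% CO2, and ONE-Glo is read after 30 min.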

[25] = qHTS assay to identify small molecule antagonists of the thyroid receptor (TR) signaling pathway - cell viability counter screen (AID 743064); also: nearly all actives have a fitted effect of over 50% in size; also: potency is read from the fitted curve at half-maximal effect
Method in brief: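 GH3.TRE-Luc rat pituitary cells dosed after 4 hr plating, co-stimulated with T3 at 1 nM final, incubated 23.5 h at 37 C. Viability measured in the same wells by CellTiter-Fluor fluorescence after 30 min further at 37 C.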

[26] = qHTS assay to identify small molecule antagonists of the thyroid receptor (TR) signaling pathway (AID 743065); also: nearly all actives have a fitted effect of over 55% in size; also: potency is read from the fitted curve at half-maximal effect
Method in brief: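 GH3.TRE-Luc rat pituitary cells carrying two TR response elements driving luciferase were plated for 4 h, given compound plus 1 nM T3 (final), and incubated 23.5 h at 37 C. ONE-Glo luminescence measured reporter inhibition; CellTiter-Fluor fluorescence tracked cytotoxicity.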

[27] = qHTS assay to identify small molecule antagonists of the estrogen receptor alpha (ER-alpha) signaling pathway - cell viability counter screen (AID 743074; calls by dose curve;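 also: HEK293 cells carrying ER-alpha-UAS-bla reporter stimulated with 17beta-estradiol; potency is read from the fitted curve at half-maximal effect; nearly all actives have a fitted effect of over 45% in size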)
[28] = target: Estrogen receptor (Homo sapiens) (UniProt P03372); assay: qHTS assay to identify small molecule agonists of the estrogen receptor alpha (ER-alpha) signaling pathway (AID 743075; calls by dose curve;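 also: HEK293 GripTite cells with ER-alpha and UAS-driven beta-lactamase reporter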)
[29] = qHTS assay to identify small molecule antagonists of the estrogen receptor alpha (ER-alpha) signaling pathway using the BG1 cell line - cell viability counter screen (AID 743081);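 also: compound given together with 17beta-estradiol as the ER stimulus; series mostly up to about 70 µM; nearly all actives have a fitted effect of over 45% in size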
[30] = target: Aryl hydrocarbon receptor (Homo sapiens) (UniProt P35869); assay: qHTS assay to identify small molecule that activate the aryl hydrocarbon receptor (AhR) signaling pathway (AID 743085);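 also: HG2L7.5c1 human HepG2 liver cells with stably integrated DRE-driven firefly reporter; series mostly up to about 70 µM; nearly all actives have a fitted effect of over 15% in size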
Method in brief: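 HepG2 cells stably carrying a 20-DRE firefly luciferase reporter (HG2L7.5c1) treated with compound for 24 hr at 37C. Luciferase read by ONE-Glo luminescence, with CellTiter-Fluor viability read first.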

[31] = qHTS assay to identify small molecule that activate the aryl hydrocarbon receptor (AhR) signaling pathway - cell viability counter screen (AID 743086); also: nearly all actives have a fitted effect of over 45% in size; also: potency is read from the fitted curve at half-maximal effect
Method in brief: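 HepG2-AhR-luc (HG2L7.5c1) cells, 4000/well, were preincubated 5 h at 37C, exposed to compound in qHTS format for 24 hr at 37C, then given CellTiter-Fluor for 30 min; viability was read as fluorescence in the reporter wells.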

[32] = target: Peroxisome proliferator-activated receptor gamma (Homo sapiens) (UniProt P37231); assay: qHTS assay to identify small molecule agonists of the peroxisome proliferator-activated receptor gamma (PPARg) signaling pathway (AID 743094; active = well fitted activation curve with a large enough effect in the signal ratio in the repeat runs, not every such curve was filed as active; the % refers to the signal ratio)
Method in brief: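 HEK293H PPARg-bla cells, 5 h settle at 37C/5% CO2; compound (DMSO) 17 h, 37C; B/G FRET substrate 1 h RT; fluorescence intensity read-out. qHTS format.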

[33] = qHTS assay for small molecule disruptors of the mitochondrial membrane potential (AID 720635); also: potency is read from the fitted curve at half-maximal effect
Method in brief: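 HepG2 cells (2,000/well) attached overnight at 37C, then took compound for 1 hr at 37C, 5% CO2. Mito-MPS dye was added for 30 min; fluorescence was read at 490/535 nm (monomers) and 540/590 nm (aggregates).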

[34] = tested on: thyroid hormone receptor (rat, GH3 cells); assay: qHTS assay to identify small molecule agonists of the thyroid receptor (TR) signaling pathway (AID 743066; calls by dose curve)
[35] = target: Aromatase (Homo sapiens) (UniProt P11511); assay: qHTS assay to identify aromatase inhibitors (AID 743083); also: series mostly up to about 70 µM; nearly all actives have a fitted effect of over 55% in size
[36] = qHTS assay to identify aromatase inhibitors - cell viability counter screen (AID 743084)
[37] = target: Acetylcholinesterase (Homo sapiens) (UniProt P22303); assay: Acetylcholinesterase (AChE) small molecule antagonists: enzyme-based qHTS assay with human liver microsomes (AID 1347399; calls by dose curve; also: nearly all actives have a fitted effect of over 60% in size); details: Potency: qHTS inhibition; outcome: qHTS inhibition
Method in brief: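 Recombinant human AChE (50 mU/mL in the enzyme mix) and human liver microsomes (0.25 mg/mL final) were preincubated with compound and NADPH (0.25 mg/mL final) for 30 min at 37 C. Acetylthiocholine/DTNB was then added; thiocholine was read colorimetrically after 10 min at room temperature.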

Measured: Potency

Androgen receptor (Homo sapiens), sequence (P10275 whole entry, looked up): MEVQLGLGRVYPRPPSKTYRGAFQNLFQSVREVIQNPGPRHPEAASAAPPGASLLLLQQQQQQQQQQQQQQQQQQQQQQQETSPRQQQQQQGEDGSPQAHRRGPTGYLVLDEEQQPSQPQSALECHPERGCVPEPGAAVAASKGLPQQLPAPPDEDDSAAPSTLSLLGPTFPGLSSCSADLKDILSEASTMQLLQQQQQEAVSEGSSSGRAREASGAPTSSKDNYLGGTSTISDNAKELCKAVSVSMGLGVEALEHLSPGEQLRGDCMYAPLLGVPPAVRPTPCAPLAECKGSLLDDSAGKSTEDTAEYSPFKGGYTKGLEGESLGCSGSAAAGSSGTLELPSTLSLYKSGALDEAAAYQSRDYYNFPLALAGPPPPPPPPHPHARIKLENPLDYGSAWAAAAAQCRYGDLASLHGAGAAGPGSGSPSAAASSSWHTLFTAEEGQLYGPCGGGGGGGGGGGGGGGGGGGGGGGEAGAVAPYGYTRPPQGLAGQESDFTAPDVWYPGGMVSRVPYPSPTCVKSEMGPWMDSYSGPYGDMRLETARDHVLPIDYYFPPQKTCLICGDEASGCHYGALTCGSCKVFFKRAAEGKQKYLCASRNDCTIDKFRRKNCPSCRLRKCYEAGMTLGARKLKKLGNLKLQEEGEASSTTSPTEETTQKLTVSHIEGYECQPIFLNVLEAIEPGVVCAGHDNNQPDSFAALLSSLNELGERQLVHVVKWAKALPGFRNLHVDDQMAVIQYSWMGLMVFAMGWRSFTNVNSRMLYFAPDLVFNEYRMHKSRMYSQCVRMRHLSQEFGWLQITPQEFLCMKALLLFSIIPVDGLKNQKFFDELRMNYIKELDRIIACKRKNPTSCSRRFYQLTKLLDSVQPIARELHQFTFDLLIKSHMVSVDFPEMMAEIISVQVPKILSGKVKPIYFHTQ
Acetylcholinesterase (Homo sapiens), sequence (P22303 whole entry, looked up): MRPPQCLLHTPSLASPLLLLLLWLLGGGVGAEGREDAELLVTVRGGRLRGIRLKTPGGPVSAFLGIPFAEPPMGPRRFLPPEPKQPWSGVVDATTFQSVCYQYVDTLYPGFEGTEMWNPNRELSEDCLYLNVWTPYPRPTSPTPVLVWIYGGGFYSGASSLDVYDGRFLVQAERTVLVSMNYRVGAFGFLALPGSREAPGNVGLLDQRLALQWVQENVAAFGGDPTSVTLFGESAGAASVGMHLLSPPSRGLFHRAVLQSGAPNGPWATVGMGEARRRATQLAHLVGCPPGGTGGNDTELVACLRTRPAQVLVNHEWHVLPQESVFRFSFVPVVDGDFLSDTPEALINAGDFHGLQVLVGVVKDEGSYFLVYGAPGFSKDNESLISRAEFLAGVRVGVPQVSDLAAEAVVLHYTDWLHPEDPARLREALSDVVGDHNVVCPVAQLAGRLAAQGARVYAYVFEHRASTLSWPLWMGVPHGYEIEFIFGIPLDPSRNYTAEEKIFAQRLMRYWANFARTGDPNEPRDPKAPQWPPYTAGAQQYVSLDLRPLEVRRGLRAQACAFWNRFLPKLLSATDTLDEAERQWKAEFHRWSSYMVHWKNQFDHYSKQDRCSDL
Estrogen receptor (Homo sapiens), sequence (P03372 whole entry, looked up): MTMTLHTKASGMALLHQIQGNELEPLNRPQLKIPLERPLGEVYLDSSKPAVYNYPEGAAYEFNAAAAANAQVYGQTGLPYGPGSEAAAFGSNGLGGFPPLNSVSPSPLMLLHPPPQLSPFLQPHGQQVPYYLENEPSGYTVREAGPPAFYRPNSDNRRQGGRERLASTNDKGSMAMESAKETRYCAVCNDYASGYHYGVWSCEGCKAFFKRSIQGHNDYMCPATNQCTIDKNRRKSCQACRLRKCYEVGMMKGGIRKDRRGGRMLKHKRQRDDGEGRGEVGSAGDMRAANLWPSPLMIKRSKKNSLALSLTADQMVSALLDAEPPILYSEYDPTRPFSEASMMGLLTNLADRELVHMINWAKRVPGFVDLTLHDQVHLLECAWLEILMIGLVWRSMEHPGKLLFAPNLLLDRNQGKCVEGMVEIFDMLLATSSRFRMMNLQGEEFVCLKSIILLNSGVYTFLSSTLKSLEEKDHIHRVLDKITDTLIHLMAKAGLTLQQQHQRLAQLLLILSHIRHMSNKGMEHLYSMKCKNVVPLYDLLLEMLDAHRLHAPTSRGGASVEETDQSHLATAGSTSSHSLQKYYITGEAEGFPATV
Glucocorticoid receptor (Homo sapiens), sequence (P04150 whole entry, looked up): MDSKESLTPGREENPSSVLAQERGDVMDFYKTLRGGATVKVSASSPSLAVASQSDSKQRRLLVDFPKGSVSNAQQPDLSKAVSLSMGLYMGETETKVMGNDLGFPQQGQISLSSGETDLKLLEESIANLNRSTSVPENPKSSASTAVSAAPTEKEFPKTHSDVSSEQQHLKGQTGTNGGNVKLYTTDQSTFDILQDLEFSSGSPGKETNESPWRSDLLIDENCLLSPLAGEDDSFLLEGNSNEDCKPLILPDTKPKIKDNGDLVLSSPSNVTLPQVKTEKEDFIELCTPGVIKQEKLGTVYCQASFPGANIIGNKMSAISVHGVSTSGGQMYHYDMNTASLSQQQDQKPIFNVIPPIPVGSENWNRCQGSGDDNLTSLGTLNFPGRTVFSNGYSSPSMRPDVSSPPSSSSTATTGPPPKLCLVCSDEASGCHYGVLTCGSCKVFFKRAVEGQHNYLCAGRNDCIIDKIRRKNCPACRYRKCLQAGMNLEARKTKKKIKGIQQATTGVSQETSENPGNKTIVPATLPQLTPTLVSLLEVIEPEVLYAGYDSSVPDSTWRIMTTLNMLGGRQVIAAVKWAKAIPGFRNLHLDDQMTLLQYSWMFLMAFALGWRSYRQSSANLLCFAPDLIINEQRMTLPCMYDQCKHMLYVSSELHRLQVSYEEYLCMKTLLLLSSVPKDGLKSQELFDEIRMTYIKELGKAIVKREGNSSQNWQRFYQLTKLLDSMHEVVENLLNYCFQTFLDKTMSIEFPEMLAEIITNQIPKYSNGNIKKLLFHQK
Aromatase (Homo sapiens), sequence (P11511 whole entry, looked up): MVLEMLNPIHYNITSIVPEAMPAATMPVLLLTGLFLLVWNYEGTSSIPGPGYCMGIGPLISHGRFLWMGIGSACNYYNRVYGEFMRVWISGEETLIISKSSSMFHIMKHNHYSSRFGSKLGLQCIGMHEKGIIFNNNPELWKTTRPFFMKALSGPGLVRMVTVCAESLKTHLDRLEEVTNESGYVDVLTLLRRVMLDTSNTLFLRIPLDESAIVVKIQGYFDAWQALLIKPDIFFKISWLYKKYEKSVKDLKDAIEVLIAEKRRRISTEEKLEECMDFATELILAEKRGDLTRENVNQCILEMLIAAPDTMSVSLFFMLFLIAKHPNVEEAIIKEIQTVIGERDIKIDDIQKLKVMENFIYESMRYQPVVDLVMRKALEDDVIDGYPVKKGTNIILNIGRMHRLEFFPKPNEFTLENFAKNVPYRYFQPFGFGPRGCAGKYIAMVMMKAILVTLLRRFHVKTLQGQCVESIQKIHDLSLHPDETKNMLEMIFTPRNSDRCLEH
Aryl hydrocarbon receptor (Homo sapiens), sequence (P35869 whole entry, looked up): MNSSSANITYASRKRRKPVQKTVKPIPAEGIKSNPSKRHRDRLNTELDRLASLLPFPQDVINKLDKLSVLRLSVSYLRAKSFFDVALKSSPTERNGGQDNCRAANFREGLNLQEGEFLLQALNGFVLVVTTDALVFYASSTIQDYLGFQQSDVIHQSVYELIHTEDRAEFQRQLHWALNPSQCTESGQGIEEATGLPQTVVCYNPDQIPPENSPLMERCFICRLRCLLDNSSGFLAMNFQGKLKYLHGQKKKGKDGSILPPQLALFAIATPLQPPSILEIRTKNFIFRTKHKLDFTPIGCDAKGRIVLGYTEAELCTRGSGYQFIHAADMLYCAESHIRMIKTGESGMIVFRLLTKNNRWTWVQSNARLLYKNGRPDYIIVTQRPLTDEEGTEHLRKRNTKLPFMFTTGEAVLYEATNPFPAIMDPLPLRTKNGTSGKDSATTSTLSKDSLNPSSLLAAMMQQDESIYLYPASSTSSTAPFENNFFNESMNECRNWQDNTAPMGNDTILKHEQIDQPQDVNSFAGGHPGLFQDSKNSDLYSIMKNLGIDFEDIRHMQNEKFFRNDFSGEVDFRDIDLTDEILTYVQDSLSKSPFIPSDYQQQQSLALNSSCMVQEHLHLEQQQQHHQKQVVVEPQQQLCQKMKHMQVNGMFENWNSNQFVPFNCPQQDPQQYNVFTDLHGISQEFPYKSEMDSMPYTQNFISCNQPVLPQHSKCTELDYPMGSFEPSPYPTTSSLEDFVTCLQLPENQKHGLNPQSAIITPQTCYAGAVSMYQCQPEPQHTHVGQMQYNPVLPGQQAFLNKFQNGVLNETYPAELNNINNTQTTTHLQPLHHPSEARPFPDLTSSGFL
Peroxisome proliferator-activated receptor gamma (Homo sapiens), sequence (P37231 whole entry, looked up): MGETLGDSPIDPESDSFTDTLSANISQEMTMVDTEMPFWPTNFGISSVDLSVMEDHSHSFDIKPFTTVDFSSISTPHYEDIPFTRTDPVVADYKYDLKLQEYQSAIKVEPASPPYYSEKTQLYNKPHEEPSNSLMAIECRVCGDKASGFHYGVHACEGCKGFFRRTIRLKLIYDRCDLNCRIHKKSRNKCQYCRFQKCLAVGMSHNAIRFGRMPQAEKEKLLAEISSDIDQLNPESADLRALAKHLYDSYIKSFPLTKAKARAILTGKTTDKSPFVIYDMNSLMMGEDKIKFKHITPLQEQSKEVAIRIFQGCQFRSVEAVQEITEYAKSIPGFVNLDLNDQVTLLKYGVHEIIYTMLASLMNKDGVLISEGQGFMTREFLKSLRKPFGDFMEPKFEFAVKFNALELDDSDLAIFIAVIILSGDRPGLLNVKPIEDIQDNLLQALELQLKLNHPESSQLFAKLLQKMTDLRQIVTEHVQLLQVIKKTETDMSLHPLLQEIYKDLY

CN1C2CCC1CC(OC(c1ccccc1)c1ccc(Cl)cc1)C2 (stereo not given)
active: [2] 29.8 µM | [3] 26.6 µM | [16] 21.3 µM | [17] 23.9 µM | [18] 2.11 µM | [19] 2.98 µM | [20] 4.22 µM | [21] 15.1 µM | [22] 21.3 µM | [25] 4.73 µM | [26] 5.96 µM | [27] 23.9 µM | [31] 23.7 µM
not listed: [33] | [34] | [35] | [36] | [37]
inactive: all other assays above

CC(=O)O[C@H]1C[C@H](O[C@H]2[C@@H](O)C[C@H](O[C@H]3[C@@H](O)C[C@H](OC4CC[C@@]5(C)C(CC[C@@H]6[C@@H]5CC[C@]5(C)[C@@H](C7=CC(=O)OC7)[C@@H](O)C[C@]65O)C4)O[C@@H]3C)O[C@@H]2C)O[C@H](C)[C@H]1O[C@@H]1O[C@H](CO)[C@@H](O)[C@H](O)[C@H]1O (stereo not given in full)
active: [2] 0.376 µM | [3] 0.75 µM | [33] 0.944 µM | [17] 2.39 µM | [18] 2.11 µM | [19] 2.66 µM | [20] 2.66 µM | [21] 0.601 µM | [22] 4.25 µM | [27] 0.379 µM
not listed: [16] | [23] | [24] | [30] | [32] | [37]
inactive: all other assays above

COc1cc2c(N3CCN(C(=O)Nc4ccc(OC(C)C)cc4)CC3)ncnc2cc1OCCCN1CCCCC1
inactive: [37]

Nc1ccc(Oc2ccc(N)c(N)c2)cc1
inactive: [37]
